Screens as filed in PubChem BioAssay.
Cardio protect: cardioprotection against H2O2-induced cell death, primary screen, uHTS, H9c2 cells, ATPLite luminescence | H9c2 cardiomyocytes, H2O2 injury protection, 2 h | protection from H2O2 cell death, % at 20 µM | actives 0.63% (n = 360,000);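 active = compounds giving at least 50% protection of heart cells from peroxide-induced death in the single-dose screen, raw or plate-pattern-corrected value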;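 note: 0% = DMSO wells with peroxide and 100% = DMSO wells without peroxide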
ABHD5-PLIN5 inh: ABHD5-PLIN5 interaction inhibitors, primary screen, cell lysate, split luciferase complementation, luminescence; Perilipin-5 (Homo sapiens) + 1-acylglycerol-3-phosphate O-acyltransferase ABHD5 (Homo …; Split G. princeps luciferase complementation, 4 h; inhibition, % at 4 µM; actives 0.78% (n = 360,000);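 active = inhibition above the mean inhibition across every tested compound plus 3 SD, cut at about 22% in these data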;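 note: 0% = DMSO only wells and the 100% control is not disclosed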
Myeloid diff MLP: induction of myeloid progenitor differentiation, primary screen, cell-based, flow cytometry, MLPCN library | calls only at 10 µM | actives 1% (n = 360,000) | ER-HoxA9 myeloid progenitors, lysozyme-GFP differentiation | AID 624256, 2012;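 active = normalized GFP-positive differentiation at or above the plate's own cutoff, the solvent-only control mean plus 3 SD; inconclusive = no clear call, values can overlap the other calls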;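 note: cells exposed to compound for four days before flow analysis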
HGIII-sPLA2 inh: human group III sPLA2 inhibitors, primary screen, biochemical, QFRET, BODIPY PC-A2 liposome substrate; QFRET BODIPY PC-A2 liposome hydrolysis, fluorescence; inhibition, % at 12.2 µM; actives 0.56% (n = 370,000);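 active = inhibition above mean plus 3 SD of compounds lying within the high and low control bounds, cut at about 19% in these data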;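 note: 0% = median of test compound wells and 100% = no enzyme DMSO wells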
Rtt109 HAT inh: inhibitors of C. albicans Rtt109/Vps75 HAT, primary screen, biochemical, ThioGlo CoA-SH fluorescence, plate reader; Histone acetyltransferase RTT109 (Candida albicans (strain SC5314 / ATCC MYA-2876)), …; purified Rtt109/Vps75, 4 h; inhibition, % at 34.9 µM; actives 0.16% (n = 330,000); AID 540336, 2011;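 active = inhibition of at least 50% in every replicate; inconclusive = best replicate reaches 50% inhibition but some replicates fall short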
DAGLB inh: DAGLB lipase inhibitors, primary screen, biochemical, fluorescence, HTS. HEK293T DAGLB membrane lysate, EnzChek fluorogenic substrate. inhibition, % at 5.17 µM. actives 0.059% (n = 340,000). AID 504411, 2011; in the data active = inhibition above about 34%;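 note: 0% = enzyme with vehicle and 100% = wells lacking enzyme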
Target sequence (Q8NCG7 whole entry, looked up): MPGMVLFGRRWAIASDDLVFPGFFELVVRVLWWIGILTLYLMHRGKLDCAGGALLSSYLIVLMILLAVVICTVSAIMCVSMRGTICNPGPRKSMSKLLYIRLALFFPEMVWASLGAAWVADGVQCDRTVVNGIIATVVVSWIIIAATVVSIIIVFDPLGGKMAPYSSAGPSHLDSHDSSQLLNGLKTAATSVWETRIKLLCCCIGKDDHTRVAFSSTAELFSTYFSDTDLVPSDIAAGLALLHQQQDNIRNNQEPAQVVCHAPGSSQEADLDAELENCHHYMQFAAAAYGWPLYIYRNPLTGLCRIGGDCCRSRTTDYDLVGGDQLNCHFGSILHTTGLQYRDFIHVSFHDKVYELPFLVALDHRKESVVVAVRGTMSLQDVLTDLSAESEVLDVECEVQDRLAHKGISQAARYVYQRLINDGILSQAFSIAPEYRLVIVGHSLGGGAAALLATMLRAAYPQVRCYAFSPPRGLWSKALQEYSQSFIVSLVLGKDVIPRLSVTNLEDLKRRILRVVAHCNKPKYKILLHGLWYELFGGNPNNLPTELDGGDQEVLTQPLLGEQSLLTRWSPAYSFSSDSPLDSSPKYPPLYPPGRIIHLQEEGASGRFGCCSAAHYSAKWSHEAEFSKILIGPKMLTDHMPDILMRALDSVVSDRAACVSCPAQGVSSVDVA
* marks the source's active call; other numbers are inactive results; i = inactive; ? = inconclusive; · = no result shown; + = active, no number. Sampled rows, rich in hits. Any-hit rate of the full collection: about 2.9%.

SMILES | Cardio protect | ABHD5-PLIN5 inh | Myeloid diff MLP | HGIII-sPLA2 inh | Rtt109 HAT inh | DAGLB inh
CCN(CC)c1ccc2c(Cl)c(Br)c(=O)oc2c1 | -12 | 6 | + | · | -7 | -16
COC(=O)c1cc(C(=O)OCC(=O)N2c3ccccc3NC(=O)C2(C)C)cc([N+](=O)[O-])c1 | 58* | 2 | i | · | 1 | 6
CC1CCN(CC(=O)N(C)c2c(N)n(Cc3ccccc3)c(=O)[nH]c2=O)CC1 | -3 | 20 | + | -4 | 5 | 2
O=C(CCN1C(=O)C2CCCCC2C1=O)Nc1cc(F)ccc1F (centres undefined) | 2 | 8 | i | 5 | -3 | 1
Cc1ccc(NCc2ccc(O)c3ncccc23)cc1C | 63* | 4 | i | 7 | 10 | 2
O=[N+]([O-])c1ccc(Nc2ccc(Cl)cc2)nc1 | -13 | 1 | i | -3 | -3 | ·
CCO[C@@H]1OC(C(=O)N2CCOCC2)=C[C@H](C2CCCCC2)[C@H]1CCCO | 2 | 14 | + | 1 | -3 | 0
CCN1CCN(c2cc(C)c3cc(NC(=S)N4CCCC(C)C4)ccc3n2)CC1 (centres undefined) | 2 | 5 | + | -4 | 10 | 2
COc1ccc(S(=O)(=O)NCCCCCC(=O)NCCCN2CCOCC2)cc1 | 4 | -1 | i | · | 9 | 1
CS(=O)(=O)Nc1cccc(NC(=O)C2Cc3c(-c4cccc(F)c4)ccnc3O2)c1 (centres undefined) | 3 | -8 | + | -7 | · | ·
COc1ccc(N=Cc2cc(Cl)ccc2O)cc1Cl | 72* | 3 | i | 4 | 0 | -1
O=C(c1cccc(C(F)(F)F)c1)C1CCCN(Cc2ccc(OCCO)cc2)C1 (centres undefined) | -6 | -2 | i | -10 | 5 | 4
Cc1ccc(C(C(=O)NCc2ccco2)N(C(=O)CNC(=O)c2cccs2)c2c(C)cccc2C)cc1 (centres undefined) | 15 | -1 | i | -4 | 2 | 1
Cc1ccn2cc(-c3cccc(NC(=O)c4ccccc4)c3)nc2c1 | -12 | -1 | i | -5 | 4 | 1
COC(=O)c1ccc(C(=O)Nc2ccc(F)cc2)cc1 | -14 | -8 | i | 3 | 2 | -3
CCCCn1c(N)c(N(Cc2ccccc2OC)C(=O)c2sccc2C)c(=O)[nH]c1=O | -3 | 17 | i | -4 | 50* | -3
CC(OC(=O)Cn1[nH]c(=O)c2ccccc2c1=O)C(=O)Nc1ccc(Cl)cn1 (centres undefined) | 52* | 1 | i | 8 | -1 | -2
C=CCNc1nc(-c2cccs2)c(CC(=O)O)s1 | 3 | -31 | i | -1 | 6 | -1
Cc1ccc(Cc2c(-c3ccco3)nc3ccc(Br)cn23)cc1 | -6 | 58* | i | -3 | · | ·
CC(/C=C/c1ccc(O)cc1)=N/O | 3 | -7 | + | -3 | -16 | -2
CCOC(=O)C1CCN(c2ccc([N+](=O)[O-])cc2)CC1 | 1 | 11 | i | 4 | 16 | -7
Cc1cccc(NC(=S)N(CCCN2CCOCC2)Cc2ccccn2)c1 | 1 | -3 | i | -3 | -1 | -2
COc1ccc(NS(=O)(=O)c2cccc(C(=O)NNC(=O)CNC(=O)c3ccccc3)c2)cc1 | 8 | 0 | i | -13 | -1 | 3
CC(=O)c1cccc(NC(=O)c2cc(Cl)sc2Cl)c1 | 1 | -6 | i | -1 | 5 | 0
Cn1c(/C(C#N)=C/c2ccc(-c3ccc(S(N)(=O)=O)cc3)o2)nc2ccccc21 | 4 | 11 | + | 7 | 1 | -6
SMILES | Cardio protect | ABHD5-PLIN5 inh | Myeloid diff MLP | HGIII-sPLA2 inh | Rtt109 HAT inh | DAGLB inh
CSc1nccc(Oc2ccccc2Cl)n1 | -1 | 7 | i | 1 | · | ·
O=C(Cc1n[nH]c(=O)c2ccccc12)OCC(=O)c1ccc2c(c1)OCCO2 | 66* | 3 | ? | -5 | 0 | -3
Cn1c(-c2ccc(Cl)cc2)cnc1N | 69* | 3 | i | 12 | -3 | 4
COc1ccc(C(C)=O)cc1COC(=O)Cc1n[nH]c(=O)c2ccccc12 | 72* | 7 | i | -5 | · | -2
N#Cc1cccc(NC(=O)CCn2ccnc2)c1 | -15 | -3 | i | 2 | 0 | -3
COc1cc(C(=O)Nc2ccccc2C(=O)Nc2ccccn2)cc(OC)c1OC | 60* | 4 | ? | -1 | -4 | -6
Cc1ccc(-c2nnn(CC(=O)N(CC(=O)NC3CCCC3)c3cnc4ccccc4c3)n2)o1 | 6 | 2 | + | -9 | 4 | 0
COc1cc(/C=N/Nc2nncc3ccccc23)cc(OC)c1OC | -8 | -1 | + | -1 | 6 | -4
COc1ccccc1OCC(=O)N/N=C/c1cccc2cccnc12 | 65* | 0 | i | 1 | 1 | -1
CCOC(=O)C1(C)CCN1C(=O)c1cccnc1Oc1ccccc1 (centres undefined) | -4 | -1 | i | -4 | · | ·
COCCNC(=O)C(=O)c1c(-c2ccccc2)[nH]c2ccccc12 | 7 | 2 | i | 4 | -4 | -3
COC(=O)c1cc2c(=O)c3ccccc3oc2nc1C | -3 | 4 | i | 15 | -2 | -1
S=C(Nc1ccc(Nc2ccccc2)cc1)NN1CCOCC1 | -5 | 10 | i | 14 | · | 2
Cc1ccc(S(=O)(=O)Oc2ccccc2/C=N/NC(=O)c2c(Cl)cnn2C)cc1 | -12 | -5 | i | -7 | 7 | 0
O=C(CNCC1CCCO1)NCc1ccco1 (centres undefined) | 11 | -4 | + | 3 | -5 | 0
O=C(CSc1nnc(-c2ccccn2)n1Cc1ccco1)c1ccc(-c2ccccc2)cc1 | 8 | 57* | i | -22 | 13 | 7
O=C(Nc1ccc2c(c1)[nH]c(=O)c1ccccc12)C(F)(F)F | 64* | -8 | i | 13 | -2 | -1
Cc1c2ccncc2cc2c1[nH]c1ccccc12 | -10 | 5 | ? | -22 | 19 | 4
CN(Cc1ccccc1)Cc1nc2c([nH]1)c(=O)n(C)c(=O)n2C | 4 | 4 | + | 3 | 1 | 1
CCc1cc(C(=O)N/N=C/c2ccc(O)cc2O)c2ccccc2n1 | 53* | 5 | ? | -8 | 7 | 3
